Test results: PubChem BioAssay (NCI)
Values joined by “and” are separate entries in the source; they are usually repeats but may differ in a detail not shown here. Equal values may be shown once. This is part of a sample that, as a whole, favours compounds with a hit. Of some 79,000 tested, about 15% had one in any assay. A number with no mark means an inactive call. Active and inactive are the calls of the source. Rule as the data show it: active = growth inhibition above about 70%; inactive = the rest.

Key:
[1] = NCI Yeast Anticancer Drug Screen. Data for the rad50 strain (AID 155);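 also: 0% = growth of vehicle-only cultures of the same strain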; conditions: S. cerevisiae rad50 strain growth inhibition, stronger effect = higher value; at 50.0 µM unless noted
In short: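 Yeast carrying a defined DNA repair defect were exposed to test compounds, and growth was compared with vehicle-treated controls to give percent inhibition.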

[2] = NCI Yeast Anticancer Drug Screen. Data for the mec2-1 strain (AID 157); conditions: S. cerevisiae mec2-1 strain, stronger effect = higher value; at 50.0 µM unless noted
In short: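 Readout is yeast growth inhibition, normalised to vehicle-treated controls, in the mec2-1 strain exposed to compound.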

[3] = NCI Yeast Anticancer Drug Screen. Data for the sgs1 mgt1 strain (AID 161);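 also: 0% = growth of cultures given vehicle only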; conditions: S. cerevisiae sgs1 mgt1 strain, stronger effect = higher value; at 50.0 µM unless noted
In short: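 Yeast cells carrying a defined DNA-repair defect were exposed to test compounds. Growth inhibition was measured relative to vehicle-treated controls.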

[4] = NCI Yeast Anticancer Drug Screen. Data for the cln2 rad14 strain (AID 165);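 also: 0% = growth equal to vehicle treated cultures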; conditions: S. cerevisiae cln2 rad14 strain, stronger effect = higher value; at 50.0 µM unless noted
In short: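 Relative to vehicle controls, growth inhibition of compound-treated cln2 rad14 yeast was recorded.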

[5] = NCI Yeast Anticancer Drug Screen. Data for the bub3 strain (AID 167); conditions: S. cerevisiae bub3 mutant strain, stronger effect = higher value; at 50.0 µM unless noted
In short: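 Compounds were applied to a genetically altered yeast strain carrying a cell-cycle control defect. Growth inhibition was scored against vehicle-treated controls.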

[6] = NCI Yeast Anticancer Drug Screen. Data for the mlh1 rad18 strain (AID 175); conditions: S. cerevisiae mlh1 rad18 strain growth inhibition, stronger effect = higher value; at 50.0 µM unless noted
In short: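 Test agents were incubated with a yeast strain of defined genotype (DNA damage repair defect). Inhibition of growth was derived by comparison with vehicle-exposed cultures.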

Structure (SMILES) | growth inhibition [1] | growth inhibition [2] | growth inhibition [3] | growth inhibition [4] | growth inhibition [5] | growth inhibition [6]
O=CNCC(=O)O | 15.6% | -3.75% | -15.5% | -0.7% | -2.55% | 7.9%
CC(=O)Oc1ccccc1C(=O)N(N)CCSc1ccc(Cl)cc1 | -0.45% | 1.15% | 11.2% | -32.2% | -12.5% | -1%
COc1cc(C(O)C2C(=O)OCC2C2(c3ccc4c(c3)OCO4)SCCCS2)cc(OC)c1OC (centres undefined) | 36.1% and -8.8% | -2.8% and -8.95% | 35.4% and -21.5% | 7.2% and 1.7% | 10.1% and -2.95% | 1.45% and 17.2%
CC(=O)C1=CC2(OC3CCC(O)(C(=O)CO)C(C)O3)C(=O)c3c(cc4cccc(O)c4c3O)CC2C(O)C1O (centres undefined) | -6.2% | -1.05% | 2.9% | -21.2% | 20.8% | 9.65%
CC1CN(S(=O)(=O)c2ccccc2)CCN1S(=O)(=O)c1ccccc1 (centres undefined) | -9.65% | -4.3% | -8.35% | -8.45% | 1.5% | -0.55%
CC(=O)Nc1cc(Cl)ccc1F | 14.1% | -6.15% | 12.4% | -7.1% | -0.7% | 17.9%
COc1ccccc1C(=O)Oc1ccc(OC(=O)c2ccccc2OC)c(C(C)=O)c1 | 16.6% | -1.85% | 0% | 3.25% | 20.2% | 35.4%
Clc1ccc(/C=C/c2nc(Cl)c(-c3ccc(Cl)cc3)c(Cl)n2)cc1 | -15.2% | -18.8% | -3.1% | 14.3% | -23.8% | 5.3%
C[n+]1cccc(C#N)c1 | 6.55% and 5.2% | 4.6% and -7.45% | -0.95% and 0.4% | -14.8% and -21.6% | 2.3% and -6.65% | -0.5% and 10.1%
COC(=O)c1[nH]c(=O)c2ccc([N+](=O)[O-])cc2c1O | -15.7% | 0.15% | -14.9% | 16.1% | -6.05% | -0.4%
O=C(Nc1ccc(S(=O)(=O)c2ccc(F)cc2)cc1)OC1CCCCC1 | 35.9% | 5.85% | 38.9% | 18.1% | 4.4% | 18.4%
CC1C=NNC1=O (centres undefined) | 19.9% | -30.8% | 23.5% | 3.4% | -0.05% | 4.5%
Cc1ccc(S(=O)(=O)/N=S(/Cc2ccccc2)c2c(C)cccc2C)cc1 (centres undefined) | 20.9% | 2.65% | 20.6% | 17.6% | -0.75% | 3.3%
O=C1CC(Cc2n[nH]c3c2CCCC3)CC(=O)N1 | 4.2% | 3.8% | -4.8% | 7.35% | -2.15% | -7.75%
CC(=O)NC(CCCCNC(=O)N(CCCl)N=O)C(=O)NCc1ccccc1 (centres undefined) | 1.2% | -1.15% | 0.7% | 14.7% | -2.35% | -1.85%
CCN(CC)C(=O)c1c(N2CCOCC2)cc(N(CC)CC)oc1=O | -10.2% | -8.25% | -46.6% | -8.85% | -37.9% | -40.6%
COc1ccc2c(c1)CCC1=C2CCC2(C)C1=CCS2(=O)=O (centres undefined) | 3.85% | -5.6% | -7.9% | 22.6% | 8.45% | -1.9%
CC1(C)OCC(C2OC3OC(C)(C)OC3C2N)O1 (centres undefined) | 10.8% | 10.7% | 11.1% | -2.95% | 21.8% | 5.4%
OC/C(Br)=C(\Br)CO | -34.3% | -54.4% | -39.6% | -9.25% | -28.6% | -35.5%
COCN(CCc1ccccc1)CCN(C)C | 1.4% | 5.1% | 35% | 7.2% | 2.05% | 16.5%

Structure (SMILES) | growth inhibition [1] | growth inhibition [2] | growth inhibition [3] | growth inhibition [4] | growth inhibition [5] | growth inhibition [6]
CSc1ccc(C)cc1 | 30.6% | -15.2% | -24.5% | -21.6% | -9.35% | 26.7%
COc1ccc(CCNC(=O)[C@H]2CCCC[C@@H]2CCO)cc1OC | 15.5% | 10.6% | -46.9% | 3.25% | -42.8% | -9%
COC(=O)C1(C)C=C(Nc2ccccc2)C(=O)N1c1ccccc1 (centres undefined) | -3.45% | -19.8% | 6.2% | 21.8% | 23.4% | 2.25%
Nc1ccc2c(c1)C(=O)c1cc(Cl)cc(Cl)c1-2 | 0% | -4.75% | -0.5% | -44% | 7.05% | 2.25%
C=C(C#N)CSc1c(Cl)c(Cl)c(Cl)c(Cl)c1Cl | 34.5% | 13% | 9.2% | 17.7% | 16.8% | 62.6%
OCCCCCCCl | -28.8% | -24.8% | -11.6% | -6.65% | -3.05% | 3.6%
COc1cc(Cc2nccc3cc(OC)c(OC)cc23)c(C(C)=O)cc1OC | 21.9% | -22.9% | 19.1% | 14.1% | 22% | 22.4%
C/C(CC(=O)Nc1ccc(Cc2ccc(Br)cc2)cc1)=N/Nc1ccc([N+](=O)[O-])cc1[N+](=O)[O-] | 25.1% | 12.6% | 31.3% | 16.5% | 4.1% | 24.7%
Oc1[nH]c2ccccc2c1N=NC(=S)Nc1ccccc1 | 12.6% | 2.5% | -2.3% | -13.1% | -11.4% | -4.75%
O=C(Nc1ccc(Br)cc1)C(Br)C(Br)c1ccccc1 (centres undefined) | 98% (active) | 97.7% (active) | 98.6% (active) | 96.7% (active) | 97.8% (active) | 97.9% (active)
CCOc1ccc(OCC)cc1 | 3.6% | -0.65% | -9.05% | -29.3% | -11.1% | 4.65%
COc1ccccc1-n1c(=O)c(N=Nc2ccc(Br)cc2)c(O)n(-c2ccccc2C)c1=S | 49.1% | 0.85% | 44.7% | -11.1% | -2.45% | 17.6%
CCCCCCCCOC(=O)NC1c2ccccc2Oc2c(C)cccc21 (centres undefined) | 1.7% | 5.9% | 9.45% | -30.1% | -3.05% | 12.9%
c1ccc(C2=NN(c3ccccc3)CC2)cc1 | -8.3% | -3.15% | 0.4% | 9.25% | 9.35% | 2.05%
Clc1ccc(OCC(COc2ccccc2)Oc2nc(-c3ccccc3)nc(-c3ccccc3)n2)cc1 (centres undefined) | -14.2% | 2.25% | 3.1% | -5.8% | -8.6% | -17.1%
O=C1CCC(=O)N1C(c1ccccc1)c1ccccc1 | -10.4% | 6.95% | 5.85% | -30.9% | 20.9% | -6.2%
COc1ccc(/C(C)=N/N=C\c2cc(OC)c(OC)c(OC)c2)cc1 | 6.95% | 3.15% | -10.8% | 14.8% | 83.2% (active) | 8.2%
CNC(=O)N(CCCCC(NC(C)=O)C(=O)NCc1ccccc1)Cc1ccccc1 (centres undefined) | -12.3% | -23.2% | -15.8% | -12.4% | -7.1% | -12.8%
Cc1cc(=O)oc2c(C)c(OCCCOc3ccc4c(C)cc(=O)oc4c3C)ccc12 | -29.8% | -15.6% | -6.1% | 11.1% | -30.8% | -34.3%
